Test results published in PubChem BioAssay (NCI).
About 79,000 compounds went through this panel and 15% of them were active in at least one assay; those are over-represented in the sample as a whole. Rule as the data show it: active = growth inhibition above about 70%; inactive = the rest.

What was measured:
[1] = NCI Yeast Anticancer Drug Screen. Data for the rad50 strain (AID 155);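 also: 0% = growth of vehicle-only cultures of the same strain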; conditions: S. cerevisiae rad50 strain growth inhibition; at 50.0 µM; active compounds read high
Procedure, shortened: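 Readout: growth inhibition relative to vehicle-treated cultures. Compound exposure was carried out in a genetically defined yeast strain deficient in DNA damage repair.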

[2] = NCI Yeast Anticancer Drug Screen. Data for the mec2-1 strain (AID 157); conditions: S. cerevisiae mec2-1 strain, at 50.0 µM, active compounds read high
Procedure, shortened: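 Strain: mec2-1 (DNA repair/cell cycle alteration). Compound exposure, then growth measured; inhibition expressed relative to vehicle.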

[3] = NCI Yeast Anticancer Drug Screen. Data for the sgs1 mgt1 strain (AID 161);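 also: 0% = growth of cultures given vehicle only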; conditions: S. cerevisiae sgs1 mgt1 strain, at 50.0 µM, active compounds read high
Procedure, shortened: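 Read-out: growth inhibition vs vehicle controls. Cells: mutant yeast strain deficient in DNA damage repair.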

[4] = NCI Yeast Anticancer Drug Screen. Data for the cln2 rad14 strain (AID 165);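 also: 0% = growth equal to vehicle treated cultures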; conditions: S. cerevisiae cln2 rad14 strain, at 50.0 µM, active compounds read high
Procedure, shortened: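 Compounds are applied to the cln2 rad14 yeast strain, and growth is then compared with that of vehicle-treated cultures to give inhibition.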

[5] = NCI Yeast Anticancer Drug Screen. Data for the bub3 strain (AID 167); conditions: S. cerevisiae bub3 mutant strain, at 50.0 µM, active compounds read high
Procedure, shortened: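 Readout: yeast growth inhibition, expressed relative to vehicle-only wells. The test organism is a mutant strain from a panel with lesions in DNA repair or checkpoint genes.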

[6] = NCI Yeast Anticancer Drug Screen. Data for the mlh1 rad18 strain (AID 175); conditions: S. cerevisiae mlh1 rad18 strain growth inhibition; at 50.0 µM; active compounds read high
Procedure, shortened: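 Read-out is yeast growth inhibition, calculated against vehicle-only controls. The compound was applied to a strain engineered with DNA damage repair alterations.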

Measured: growth inhibition

COC(=O)/C=C(\C(=O)OC)C(C(=O)c1ccccc1)=P(c1ccccc1)(c1ccccc1)c1ccccc1
inactive: [1] -9.95% | [2] 8.7% | [3] -4.2% | [4] -26.5% | [5] 3.55% | [6] 1.15%

C[C@H](NC(=O)n1c2ccccc2c2ccccc21)C(=O)O
inactive: [1] 2.5% | [2] 5.2% | [3] -20.1% | [4] -5.9% | [5] -1.05% | [6] -2.95%

COc1ccc(C(=O)N2CCOCC2)cc1
inactive: [1] -8% | [2] -16.6% | [3] -0.9% | [4] 31.9% | [5] -3.05% | [6] -10.6%

Cc1cc(S(N)(=O)=O)c(SCc2nc(N)nc(N(C)C)n2)cc1Cl
inactive: [1] -30.8% | [2] -22.3% | [3] -20.3% | [4] 9.05% | [5] -37.4% | [6] 7.8%

CCC(C)C(N=C1N=CNC2=NC=NC12)C(=O)O (stereo unspecified)
inactive: [1] 0.45% | [2] -27.8% | [3] -2.6% | [4] 6.5% | [5] -10.6% | [6] -4.1%

Nc1nc(-c2ccccc2)nc(N)c1C=O
inactive: [1] -21.8% | [2] -21.9% | [3] -43.2% | [4] -4.95% | [5] -6.9% | [6] -20.6%

OCc1ccccc1
inactive: [1] 37% | [2] 19.2% | [3] 0.1% | [4] -14.7% | [5] 29.4% | [6] 26.1%

CC(=O)CC(=O)NCc1ccc2c(c1)OCO2
inactive: [1] -17.4% | [2] -9.2% | [3] -16.3% | [4] 3.75% | [5] -15.1% | [6] -11.8%

CCC(CO)(CO)[N+](=O)[O-]
inactive: [1] 10.2% | [2] -2% | [3] -20.5% | [4] 5% | [5] 16.8% | [6] 7.25%

COc1cc(C2c3cc4c(c(OC(=O)c5ccccn5)c3CC3COC(=O)C32)OCO4)cc(OC)c1OC (stereo unspecified)
inactive: [1] 8.1% | [2] 10.1% | [3] 11.6% | [4] -9.5% | [5] 13% | [6] 34%

CC(OC(C(O)C=O)C(O)C(O)CO)C(=O)N[C@@H](C)C(=O)O (stereo partly specified)
inactive: [1] 6.1% | [2] -8.55% | [3] -0.75% | [4] -2.45% | [5] -9.2% | [6] 25.8%

COc1ccc(NC(=O)CSc2nnc(-c3ccc(NC(C)=O)cc3)o2)cc1
inactive: [1] 22.5% | [2] 2.2% | [3] 35.6% | [4] 22.2% | [5] 36% | [6] 0.55%

O=C(COC(=O)C(CC(=O)c1ccccc1)Cc1ccccc1)c1ccc(-c2ccccc2)cc1 (stereo unspecified)
inactive: [1] 25.7% | [2] 25.3% | [3] 6% | [4] 30.8% | [5] 35.4% | [6] 13.3%

CC1c2ccccc2-c2ccccc2N1C(=O)c1cccc(C(=O)N2c3ccccc3-c3ccccc3C2C)n1 (stereo unspecified)
inactive: [1] 26.3% | [2] 11.6% | [3] -6.75% | [4] -1.9% | [5] -2.1% | [6] 18.1%

O=C1c2ccccc2-c2ccc(-c3ccc4c5c(cccc35)C(=O)c3ccccc3-4)c3cccc1c23
inactive: [1] -21.9% | [2] -27.6% | [3] -7.9% | [4] -0.85% | [5] -31.3% | [6] -34.2%

Oc1cc2c(cc1O)C1c3ccc(O)c(O)c3OCC1(O)C2 (stereo unspecified)
inactive: [1] 21.9% | [2] 13% | [3] 22.7% | [4] -1% | [5] 9.4% | [6] 22.4%

NC(=O)Nc1ccccc1
inactive: [1] 11.4% | [2] -8.6% | [3] -7.55% | [4] -34.5% | [5] -5.2% | [6] 14.2%

CN(C)CCNc1cccc2oc3ccc(O)cc3c(=O)c12
inactive: [1] 8.2% | [2] -4.95% | [3] 9.55% | [4] -2.3% | [5] -4.95% | [6] 7.4%

COC(=O)c1cc(C)c2c3ccccc3n(C)c2c1C(=O)OC
inactive: [1] 19.6% | [2] -0.4% | [3] -8.9% | [4] -1.5% | [5] -9.9% | [6] -13.5%

COc1cc(NCCCN(CC(C)C)CC(C)C)c2ncccc2c1Cl
inactive: [1] 27.5% | [2] 26.1% | [3] 55% | [4] 19.8% | [5] 27.3% | [6] 38.4%

CCCCOC(=O)C1CSSCC(NC(C)=O)C(=O)N1 (stereo unspecified)
inactive: [1] -2.05% | [2] -7.35% | [3] 1.5% | [4] -16.5% | [5] -7.2% | [6] -6.95%

CCOC(=O)CC1C(C)C(C)NC(C)C1C (stereo unspecified)
inactive: [1] -1.85% | [2] -24.3% | [3] -20.2% | [4] 12.1% | [5] 2.95% | [6] 5.75%

CCCCC(=O)/C=C/c1ccccc1
inactive: [1] 12.3% | [2] -8.15% | [3] -3.95% | [4] -46.5% | [5] -6.6% | [6] -3.4%

COc1ccc(Cl)cc1NC(=O)c1ccc(C(=O)Nc2cc(Cl)ccc2OC)cc1
inactive: [1] -5.85% | [2] 7.3% | [3] -10.2% | [4] -22.9% | [5] 0.7% | [6] 9.5%

COc1ccc2c(c1)CCN1CCc3ccccc3CC21 (stereo unspecified)
inactive: [1] 30.6% | [2] 43.4% | [3] 58.5% | [4] 45.9% | [5] 53.4% | [6] 42.6%

CC1(C)CCc2cc3c(cc2O1)OC(C)(C)CC3=O
inactive: [1] 9.05% | [2] 8.75% | [3] -15.9% | [4] 22.4% | [5] -1.45% | [6] -17.4%

CCOC(=O)Nc1c(O)cccc1N1CCOCC1
inactive: [1] -14.1% | [2] 6.65% | [3] 25.9% | [4] -12.1% | [5] 7.4% | [6] -1.25%

CC1(O)/C=C\C=C(\CO)C2CC(C)(C)C2(O)CC1 (stereo unspecified)
inactive: [1] -29.9% | [2] -40% | [3] -43.1% | [4] -4.5% | [5] -46% | [6] -29.8%

N=C(N)c1cccc(NC(=O)CCc2ccccc2)c1
inactive: [1] -7.3% | [2] -14.6% | [3] -17.8% | [4] -29.1% | [5] 0.95% | [6] 1.9%

C=C1CN(CCc2ccccc2)C(=S)S1
inactive: [1] 55.6% | [2] 19.1% | [3] 22.4% | [4] 3.65% | [5] 1.35% | [6] 11.4%

Cc1cc(COCCN(C)C)on1
inactive: [1] -3.5% | [2] 14.2% | [3] 14.9% | [4] -3.95% | [5] 11.8% | [6] 4.35%

C[N+](C)(CCS(=O)(=O)[O-])C1CCCCC1
inactive: [1] -6.65% | [2] -8.7% | [3] -8.9% | [4] -23.1% | [5] 6.75% | [6] -12.8%

O=C/C(=C1/C=Cc2cc([N+](=O)[O-])ccc2S1)c1ccccc1
inactive: [1] -6.5% | [2] -18.8% | [3] -11% | [4] -14.8% | [5] -9.05% | [6] -6.6%

CNC(=O)Nc1ccc(C(=O)OCC(C)C)cc1
inactive: [1] 6.4% | [2] 8.7% | [3] 12.9% | [4] -34.1% | [5] -22.1% | [6] 7.45%

Cc1ccc(C(c2ccc(C)c(C)c2)C(O)C(O)C(O)C(O)CO)cc1C (stereo unspecified)
inactive: [1] -4.8% | [2] -2.6% | [3] -2.9% | [4] 1.6% | [5] -6.05% | [6] -18.4%

CCOC(=O)C1=C(Nc2ccccc2)OC/C1=N\NC(=O)Cc1ccccc1
inactive: [1] -6.75% | [2] -23.7% | [3] -1.6% | [4] 0.85% | [5] 10.2% | [6] -19.1%

O=CNC1(c2ccccc2)CCCCC1
inactive: [1] 2% | [2] -37% | [3] -12.2% | [4] 16.4% | [5] 4.6% | [6] 4.85%

Nc1nc(N)nc(-c2ccccc2NC(=O)c2ccccc2N)n1
inactive: [1] 2.15% | [2] 14.3% | [3] -0.25% | [4] 8.5% | [5] 6.85% | [6] 18%

COC(=O)NCc1nc2cc3c[nH][nH]c3cc2n1
inactive: [1] -8.15% | [2] 0.05% | [3] 14.9% | [4] -16% | [5] 11.6% | [6] 11.2%

C#CCN(CC#C)C(=O)C(=O)c1c[nH]c2ccc(OC)cc12
inactive: [1] 41.2% | [2] 0.9% | [3] 56.8% | [4] 44.5% | [5] 52.4% | [6] 51%

O=C(CCN1CCCCC1)Nc1ccc2sc3ccccc3c(=O)c2n1
inactive: [1] 51.9% | [2] -19.7% | [3] -0.6% | [4] 9.1% | [5] 11.1% | [6] 10.7%
